Source: PubChem BioAssay (Tox21)
Results filed as inconclusive are left out. Active and inactive are the calls of the source. Unless noted, calls come from the whole dose curve; as a rule, active = well fitted curve in the direction sought with a large enough effect in the repeat runs; inconclusive = weak or mixed curves; inactive = no such curve, though single readings can be large; an effect the other way counts as inactive or inconclusive.

Key:
[1] = qHTS assay to identify aromatase inhibitors - cell viability counter screen (AID 743084);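 note: cells stimulated with testosterone during compound exposure; nearly all actives have a fitted effect of over 55% in size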
[2] = molecular target: Aryl hydrocarbon receptor (Homo sapiens) (UniProt P35869); experiment: qHTS assay to identify small molecule that activate the aryl hydrocarbon receptor (AhR) signaling pathway (AID 743085);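 note: HG2L7.5c1 human HepG2 liver cells with stably integrated DRE-driven firefly reporter; series mostly up to about 70 µM; nearly all actives have a fitted effect of over 15% in size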
In short: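 AhR agonist activity is inferred from enhanced light output of a DRE-controlled firefly luciferase reporter in HepG2 cells, measured with ONE-Glo following 24 h treatment at 37C.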

[3] = qHTS assay to identify small molecule that activate the aryl hydrocarbon receptor (AhR) signaling pathway - cell viability counter screen (AID 743086);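 note: HepG2 liver cells carrying the AhR DRE luciferase reporter; series mostly up to about 70 µM; nearly all actives have a fitted effect of over 45% in size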
In short: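 HepG2-AhR-luc (HG2L7.5c1) cells, 4000/well, were preincubated 5 h at 37C, exposed to compound in qHTS format for 24 hr at 37C, then given CellTiter-Fluor for 30 min; viability was read as fluorescence in the reporter wells.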

[4] = molecular target: Peroxisome proliferator-activated receptor gamma (Homo sapiens) (UniProt P37231); experiment: qHTS assay to identify small molecule agonists of the peroxisome proliferator-activated receptor gamma (PPARg) signaling pathway (AID 743094; active = well fitted activation curve with a large enough effect in the signal ratio in the repeat runs, not every such curve was filed as active; the % refers to the signal ratio)
In short: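 Compounds dissolved in DMSO were added to PPARg UAS-bla HEK293H cells for 17 h at 37C, and reporter expression was quantified by fluorescence intensity after 1 h with LiveBLAzer B/G FRET substrate.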

[5] = molecular target: Peroxisome proliferator-activated receptor gamma (Homo sapiens) (UniProt P37231); experiment: qHTS assay to identify small molecule antagonists of the peroxisome proliferator-activated receptor gamma (PPARg) signaling pathway (AID 743191; calls by dose curve; note: series mostly up to about 63 µM; nearly all actives have a fitted effect of over 30% in size)
In short: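 GeneBLAzer PPARg UAS-bla HEK293H cells carrying a UAS-driven beta-lactamase reporter were plated at 3000 cells/well, preincubated 5 h at 37C, then given compound for 17 h at 37C; LiveBLAzer B/G FRET substrate was read after 1 h at room temperature.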

[6] = qHTS assay to identify small molecule antagonists of the peroxisome proliferator-activated receptor gamma (PPARg) signaling pathway - cell viability counter screen (AID 743194); note: nearly all actives have a fitted effect of over 55% in size
In short: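 PPARg-UAS-bla HEK293H cells were plated, rested 5 h at 37 C, then treated with compounds plus rosiglitazone (50 nM final) for 17 h at 37 C; viability was then read by CellTiter-Glo luminescence after 30 min at room temperature.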

[7] = qHTS assay for small molecule agonists of the antioxidant response element (ARE) signaling pathway (AID 743202; active = well fitted activation curve with a large enough effect in the signal ratio in the repeat runs, not every such curve was filed as active; the % refers to the signal ratio)
In short: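 Compounds delivered in DMSO to ARE-bla HepG2 cells (2,000 cells/well, pre-incubated 5 h) and left 16 h at 37 C. LiveBLAzer B/G FRET substrate then added for 2 h at RT before fluorescence reading.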

[8] = qHTS assay for small molecule agonists of the antioxidant response element (ARE) signaling pathway - cell viability counter screen (AID 743203; calls by dose curve; note: nearly all actives have a fitted effect of over 55% in size)
In short: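 Following 16 hrs of compound treatment at 37C, HepG2 cells with an ARE-controlled beta-lactamase gene were lysed with CellTiter-Glo. Luminescence was read after 30 min at room temperature.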

[9] = qHTS assay for small molecule activators of the heat shock response signaling pathway - cell viability counter screen (AID 743209); note: nearly all actives have a fitted effect of over 50% in size
In short: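 Readout: CellTiter-Glo luminescence, 30 min at room temperature. System: HSE-bla HeLa cells, 1500/well, plated overnight. Treatment: compounds in DMSO, 5 h at 37 C.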

[10] = qHTS assay for small molecule activators of the heat shock response signaling pathway (AID 743210; active = well fitted activation curve with a large enough effect in the signal ratio in the repeat runs, with a control signal flat, not every such curve was filed as active; the % refers to the signal ratio;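 note: HeLa cells with beta-lactamase reporter driven by heat shock elements; series mostly up to about 63 µM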)
In short: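 Reporter gene assay: HeLa cells stably bearing an HSE-bla construct, compound treatment 5 h at 37 C, LiveBLAzer substrate 2.5 h at RT, fluorescence intensity.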

[11] = qHTS assay to identify small molecule agonists of the peroxisome proliferator-activated receptor delta (PPARd) signaling pathway - cell viability counter screen (AID 743211); note: nearly all actives have a fitted effect of over 55% in size
In short: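 qHTS cell viability: PPARd-bla HEK293H; 17 h cpd, 37C; CellTiter-Glo, luminescence at 30 min RT.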

[12] = molecular target: Peroxisome proliferator-activated receptor delta (Homo sapiens) (UniProt Q03181); experiment: qHTS assay to identify small molecule agonists of the peroxisome proliferator-activated receptor delta (PPARd) signaling pathway (AID 743212; calls by dose curve)
In short: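 A PPARd-bla HEK293H line with beta-lactamase under an Upstream Activator Sequence is treated with compounds at 37 C. Substrate loading for 2 h at room temperature precedes the fluorescence measurement.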

[13] = qHTS assay to identify small molecule antagonists of the peroxisome proliferator-activated receptor delta (PPARd) signaling pathway - cell viability counter screen (AID 743213); note: nearly all actives have a fitted effect of over 50% in size
In short: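 Luminescence from CellTiter-Glo, added after the bla read and incubated 30 min at room temperature, gives viability of HEK293H PPARd-bla cells exposed to compounds for 17 h at 37 C with 300 nM L165041.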

[14] = molecular target: Peroxisome proliferator-activated receptor delta (Homo sapiens) (UniProt Q03181); experiment: qHTS assay to identify small molecule antagonists of the peroxisome proliferator-activated receptor delta (PPARd) signaling pathway (AID 743215; active = well fitted inhibition curve with a large enough effect in the signal ratio in the repeat runs, not every such curve was filed as active; the % refers to the signal ratio;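 note: cells stimulated with agonist L165041 at 300 nM final during compound exposure; series mostly up to about 62 µM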)
In short: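 HEK293H UAS-bla, PPARd; agonist L165041 300 nM final with cpd in DMSO; 37 C 17 h; FRET substrate, RT 2 h; fluorescence intensity.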

[15] = molecular target: Bile acid receptor (Homo sapiens) (UniProt Q96RI1); experiment: qHTS assay to identify small molecule antagonists of the farnesoid-X-receptor (FXR) signaling pathway (AID 743217; active = well fitted inhibition curve with a large enough effect in the signal ratio in the repeat runs, not every such curve was filed as active; the % refers to the signal ratio)
In short: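 GeneBLAzer FXR-UAS-bla HEK 293T, CDCA-stimulated (50 uM final). Compound treatment 16 h, 37 °C. Detection: beta-lactamase cleavage of B/G FRET substrate, fluorescence.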

[16] = qHTS assay to identify small molecule agonists of the farnesoid-X-receptor (FXR) signaling pathway - cell viability counter screen (AID 743218); note: nearly all actives have a fitted effect of over 45% in size
In short: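 Parallel cytotoxicity test: compound-treated (16 h, 37 C) HEK 293T FXR-bla reporter cells were lysed with CellTiter-Glo and luminescence recorded.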

[17] = qHTS assay to identify small molecule antagonists of the farnesoid-X-receptor (FXR) signaling pathway - cell viability counter screen (AID 743221; active = well fitted cell-killing curve with a large enough effect in the repeat runs, not every such curve was filed as active; note: nearly all actives have a fitted effect of over 50% in size)
In short: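 After a 5 h settling period, FXR-bla HEK 293T cells receive compound and chenodeoxycholic acid (50 uM final) and incubate 16 h at 37 C; CellTiter-Glo luminescence, read after 30 min at room temperature, reports cell viability.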

[18] = molecular target: Vitamin D3 receptor (Homo sapiens) (UniProt P11473); experiment: qHTS assay to identify small molecule agonists of the vitamin D receptor (VDR) signaling pathway (AID 743222; calls by dose curve)
In short: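 In VDR-bla cells, compound-induced beta-lactamase expression is quantified by FRET substrate fluorescence. Treatment lasts 16 h at 37C; substrate develops 2 h at room temperature.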

[19] = molecular target: Bile acid receptor (Homo sapiens) (UniProt Q96RI1); experiment: qHTS assay to identify small molecule agonists of the farnesoid-X-receptor (FXR) signaling pathway (AID 743220; active = well fitted activation curve with a large enough effect in the signal ratio in the repeat runs, not every such curve was filed as active; the % refers to the signal ratio)
In short: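 Beta-lactamase reporter under UAS control in GeneBLAzer FXR HEK 293T cells (5000/well) measured with LiveBLAzer FRET substrate after 2 h at room temperature. Compound exposure lasted 16 h at 37C.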

[20] = molecular target: Vitamin D3 receptor (Homo sapiens) (UniProt P11473); experiment: qHTS assay to identify small molecule antagonists of the vitamin D receptor (VDR) signaling pathway (AID 743223; active = well fitted inhibition curve with a large enough effect in the signal ratio in the repeat runs, not every such curve was filed as active; the % refers to the signal ratio)
In short: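 Reporter line VDR-bla; stimulus 1alpha,25-(OH)2 vitamin D3, 3 nM final; compound co-addition, 16 h 37C/5% CO2; LiveBLAzer B/G substrate 2 h RT; fluorescence intensity.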
% is set by controls: 0 for no effect and ±100 for the full control effect.

Sequence of Aryl hydrocarbon receptor (Homo sapiens) (P35869 whole entry, looked up): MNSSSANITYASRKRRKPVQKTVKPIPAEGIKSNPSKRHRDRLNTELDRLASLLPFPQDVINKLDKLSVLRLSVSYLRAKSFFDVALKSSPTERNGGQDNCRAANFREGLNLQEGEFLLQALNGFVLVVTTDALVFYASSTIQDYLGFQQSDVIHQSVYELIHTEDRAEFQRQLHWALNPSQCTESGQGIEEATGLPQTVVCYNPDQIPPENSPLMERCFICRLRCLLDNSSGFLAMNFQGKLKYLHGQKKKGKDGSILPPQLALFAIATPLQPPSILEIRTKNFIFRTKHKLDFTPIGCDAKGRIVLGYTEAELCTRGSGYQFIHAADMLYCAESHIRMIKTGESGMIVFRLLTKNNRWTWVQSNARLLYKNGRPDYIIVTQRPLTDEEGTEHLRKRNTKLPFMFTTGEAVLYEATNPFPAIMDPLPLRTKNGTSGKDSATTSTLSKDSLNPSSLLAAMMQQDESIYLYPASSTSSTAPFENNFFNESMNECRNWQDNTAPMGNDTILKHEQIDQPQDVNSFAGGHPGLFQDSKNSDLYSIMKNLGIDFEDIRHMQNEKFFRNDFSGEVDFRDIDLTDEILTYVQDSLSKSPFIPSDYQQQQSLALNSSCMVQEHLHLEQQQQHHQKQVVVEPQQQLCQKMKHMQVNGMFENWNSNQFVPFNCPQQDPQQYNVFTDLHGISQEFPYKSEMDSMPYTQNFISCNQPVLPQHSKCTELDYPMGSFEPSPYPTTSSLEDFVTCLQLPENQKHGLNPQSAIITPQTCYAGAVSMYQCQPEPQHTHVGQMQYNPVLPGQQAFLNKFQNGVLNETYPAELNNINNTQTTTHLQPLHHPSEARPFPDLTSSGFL
Sequence of Peroxisome proliferator-activated receptor gamma (Homo sapiens) (P37231 whole entry, looked up): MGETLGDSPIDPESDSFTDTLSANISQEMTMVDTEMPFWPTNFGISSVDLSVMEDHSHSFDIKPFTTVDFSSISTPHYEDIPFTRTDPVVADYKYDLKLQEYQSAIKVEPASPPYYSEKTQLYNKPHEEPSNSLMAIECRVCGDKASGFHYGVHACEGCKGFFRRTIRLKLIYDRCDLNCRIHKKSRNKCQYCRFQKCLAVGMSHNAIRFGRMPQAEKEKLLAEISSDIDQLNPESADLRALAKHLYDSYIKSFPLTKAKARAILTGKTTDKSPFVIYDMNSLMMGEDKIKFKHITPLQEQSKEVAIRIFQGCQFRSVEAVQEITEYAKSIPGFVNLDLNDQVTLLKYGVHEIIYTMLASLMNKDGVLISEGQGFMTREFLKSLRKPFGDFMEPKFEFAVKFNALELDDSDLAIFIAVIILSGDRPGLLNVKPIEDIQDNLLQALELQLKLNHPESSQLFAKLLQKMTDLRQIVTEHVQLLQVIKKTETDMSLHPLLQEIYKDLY
Sequence of Vitamin D3 receptor (Homo sapiens) (P11473 whole entry, looked up): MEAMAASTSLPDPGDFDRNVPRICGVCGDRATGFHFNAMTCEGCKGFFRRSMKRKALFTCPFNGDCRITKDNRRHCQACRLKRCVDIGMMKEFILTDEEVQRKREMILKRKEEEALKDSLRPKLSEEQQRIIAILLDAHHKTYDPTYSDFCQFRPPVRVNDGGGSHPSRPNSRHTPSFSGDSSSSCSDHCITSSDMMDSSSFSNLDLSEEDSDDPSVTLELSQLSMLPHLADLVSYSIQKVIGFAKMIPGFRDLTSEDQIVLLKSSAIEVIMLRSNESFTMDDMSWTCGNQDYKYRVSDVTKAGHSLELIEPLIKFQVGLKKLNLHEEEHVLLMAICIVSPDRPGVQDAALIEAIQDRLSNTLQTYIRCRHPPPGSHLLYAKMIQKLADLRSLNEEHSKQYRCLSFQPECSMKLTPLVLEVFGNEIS
Sequence of Peroxisome proliferator-activated receptor delta (Homo sapiens) (Q03181 whole entry, looked up): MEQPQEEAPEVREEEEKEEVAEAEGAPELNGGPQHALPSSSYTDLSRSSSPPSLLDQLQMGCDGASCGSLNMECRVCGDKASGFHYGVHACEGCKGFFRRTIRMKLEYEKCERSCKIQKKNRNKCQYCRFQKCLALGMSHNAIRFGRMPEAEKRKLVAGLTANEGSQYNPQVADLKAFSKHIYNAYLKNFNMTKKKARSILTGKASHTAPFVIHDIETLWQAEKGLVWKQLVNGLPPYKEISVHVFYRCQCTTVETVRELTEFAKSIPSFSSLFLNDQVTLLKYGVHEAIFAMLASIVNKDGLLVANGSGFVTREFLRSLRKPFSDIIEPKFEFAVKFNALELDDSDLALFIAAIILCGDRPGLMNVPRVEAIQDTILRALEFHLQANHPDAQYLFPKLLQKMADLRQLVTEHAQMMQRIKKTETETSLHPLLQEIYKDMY
Sequence of Bile acid receptor (Homo sapiens) (Q96RI1 whole entry, looked up): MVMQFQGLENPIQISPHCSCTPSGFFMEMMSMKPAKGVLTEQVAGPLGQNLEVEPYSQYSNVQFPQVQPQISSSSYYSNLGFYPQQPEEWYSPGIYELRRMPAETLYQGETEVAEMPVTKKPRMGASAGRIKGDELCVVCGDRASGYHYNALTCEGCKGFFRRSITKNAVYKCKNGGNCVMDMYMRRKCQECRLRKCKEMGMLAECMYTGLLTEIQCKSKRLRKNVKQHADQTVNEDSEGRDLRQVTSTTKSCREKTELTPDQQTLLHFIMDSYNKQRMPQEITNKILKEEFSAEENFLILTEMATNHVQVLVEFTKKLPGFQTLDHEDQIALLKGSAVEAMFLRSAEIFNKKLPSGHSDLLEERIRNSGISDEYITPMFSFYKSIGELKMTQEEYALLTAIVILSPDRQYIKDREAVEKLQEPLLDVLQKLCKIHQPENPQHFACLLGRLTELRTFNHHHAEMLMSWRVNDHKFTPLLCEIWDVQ

CC(N)C12CC3CC(CC(C3)C1)C2 (configuration not stated)
inactive: Potency [1] | Potency [2] | Potency [3] | Potency [4] | Potency [5] | outcome [6] | Potency [7] | outcome [8] | outcome [9] | outcome [10] | outcome [11] | outcome [12] | outcome [13] | outcome [14] | outcome [15] | outcome [16] | outcome [17] | outcome [18]

CC(=O)Oc1cccc(C)c1
inactive: Potency [1] | Potency [2] | Potency [3] | Potency [4] | Potency [5] | outcome [6] | Potency [7] | outcome [8] | outcome [9] | outcome [11] | outcome [12] | outcome [13] | outcome [14] | outcome [16] | outcome [17]

CCOC(=O)COc1cc(-n2ncc(C(F)(F)F)c(C)c2=O)c(F)cc1Cl
inactive: Potency [1] | Potency [2] | Potency [3] | Potency [4] | Potency [5] | outcome [6] | Potency [7] | outcome [8] | outcome [10] | outcome [11] | outcome [12] | outcome [13] | outcome [14] | outcome [16] | outcome [17] | outcome [18]

CC(C)CC(C)(N)C#N (configuration not stated)
inactive: Potency [1] | Potency [2] | Potency [3] | Potency [4] | Potency [5] | outcome [6] | Potency [7] | outcome [8] | outcome [9] | outcome [10] | outcome [11] | outcome [12] | outcome [13] | outcome [14] | outcome [15] | outcome [19] | outcome [17] | outcome [18]

CN(C)CCN(C)CCN(C)C
inactive: Potency [1] | Potency [2] | Potency [3] | Potency [4] | Potency [5] | outcome [6] | Potency [7] | outcome [8] | outcome [9] | outcome [11] | outcome [12] | outcome [16] | outcome [17]

C[C@@H]1CCC[C@H](C)N1
inactive: Potency [1] | Potency [2] | Potency [3] | Potency [4] | Potency [5] | outcome [6] | Potency [7] | outcome [8] | outcome [9] | outcome [10] | outcome [11] | outcome [13] | outcome [16] | outcome [17] | outcome [18]

C[N+]1(C)[C@@H]2CC(OC(=O)[C@H](CO)c3ccccc3)C[C@H]1[C@@H]1O[C@@H]12 (some centres not stated)
inactive: Potency [1] | Potency [2] | Potency [3] | Potency [4] | Potency [5] | outcome [6] | Potency [7] | outcome [8] | outcome [9] | outcome [10] | outcome [11] | outcome [13] | outcome [17] | outcome [18] | outcome [20]

CCN[C@@H]1C[C@H](N)[C@@H](OC2OC(CN)=CCC2N)[C@H](O)[C@H]1O[C@H]1OC[C@](C)(O)[C@H](NC)[C@H]1O (some centres not stated)
inactive: Potency [1] | Potency [2] | Potency [3] | Potency [4] | ratio activity, negative = inhibition [5] -0.0427% [at 0.55 µM] | activity change, negative = cytotoxicity [6] -4.19% [at 0.55 µM] | activation [7] -10.7% [at 0.756 µM] | viability change, negative = cytotoxic [8] -2.08% [at 0.756 µM] | activity change, negative = cytotoxicity [9] 9.84% [at 0.55 µM] | activation [10] -1.49% [at 0.55 µM] | activity change, negative = cytotoxicity [11] 7.95% [at 0.55 µM] | viability change, negative = cytotoxic [13] 8.69% [at 0.575 µM] | viability change, negative = cytotoxic [16] 10.1% [at 0.55 µM] | activity change, negative = cytotoxicity [17] 2.76% [at 0.55 µM] | activation [18] 11.5% [at 0.554 µM] | activity change, negative = inhibition [20] 9.37% [at 0.628 µM]

Cc1ccc(-c2ncc(Cl)cc2-c2ccc(S(C)(=O)=O)cc2)cn1
inactive: Potency [1] | Potency [2] | Potency [3] | Potency [4] | Potency [5] | outcome [6] | Potency [7] | outcome [8] | outcome [9] | outcome [10] | outcome [11] | outcome [13] | outcome [15] | outcome [19] | outcome [17] | outcome [18]
